# A selection: hits, their analogues and other compounds. The true share with any hit is near 2.3%.
# FUS suppressor = suppressors of FUS proteinopathy in yeast; S. cerevisiae FUS-expressing, growth rescue, OD600, 24 h; Potency, µM (doses to about 76.6 µM), usual class: activators; 390,000 compounds, 0.24% hits;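 also: potency is read from the fitted curve at half-maximal effect; plate controls were DMSO vehicle for no effect and reference control for full effect; nearly all actives have a fitted effect of over 55% in size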
#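 Cultures pregrown in 2.5% raffinose medium are shifted to minimal medium containing 2% galactose to express toxic FUS. Compounds are tested at several concentrations. After 24hr at 30C, growth is quantified at 600 nm absorbance.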
# pAkt inh = inhibitors of Akt phosphorylation | 360,000 compounds, 0.32% hits | Neuro2A IGF-stimulated pAkt S473 HTRF, 20 min; stronger effect = lower value | AID 651550 | activity change, % for hits at 50 µM; in the data active = activity change below about -80%; inconclusive = mostly about -51% to -80%; also: % is scaled to controls: 0 for no effect and ±100 for the full control effect
#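 Neuro2A cells (4,500/well, DMEM with 0.5% FBS) were treated with compound at a single 50 µM final concentration, stimulated with 6 nM IGF for 20 min at 37 °C, and lysed. Phospho-Akt Ser473 was read by HTRF as 665/615 ratio ×10^4.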
# TDP-43 yeast inh = TDP-43 toxicity inhibition in yeast. 410,000 compounds, 1.8% hits. Potency, µM (series often up to 46.1 µM), for the others: top-dose growth rescue (activation), most hits filed as activators. TDP-43 expressing yeast growth rescue, BacTiter-Glo, 24 h; also: potency is read from the fitted curve at half-maximal effect; % of control where 0% means no effect; nearly all actives have a fitted effect of over 50% in size
#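 In this qHTS, compounds that restore growth of yeast expressing TDP-43 appear as activators. Cells (OD600=0.02, galactose medium, raffinose-pregrown) are incubated with compound 24 hr at 30 deg C and growth is quantified by BacTiter-Glo.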
# aSyn rescue = rescues yeast growth from alpha-synuclein toxicity; Yeast expressing alpha-synuclein, growth rescue, BacTiter-Glo, 24 h; 370,000 compounds, 0.14% hits; Potency, µM (doses to about 46.1 µM), for the others: top-dose growth rescue (activation), hits mostly activators; AID 652106; also: potency is read from the fitted curve at half-maximal effect; % of control where 0% means no effect; nearly all actives have a fitted effect of over 65% in size
#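 Rescue of yeast growth: cells expressing toxic alpha-synuclein, induced in galactose at OD600 0.02, incubated with compound 24 h at 30 C. ATP luminescence quantified growth; inhibitors of toxicity appear as activators.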
# Abeta rescue = A-beta toxicity reversal in yeast. Potency, µM (doses to about 46.1 µM), actives largely listed as activators. 410,000 compounds, 0.063% hits. yeast expressing A-beta42, growth rescue, OD600, 48 h; response scale: 0% DMSO, 100% iron-clioquinol control. AID 1347071; also: potency is read from the fitted curve at half-maximal effect; nearly all actives have a fitted effect of over 55% in size
#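 Yeast A-beta toxicity model in growth medium with pinned compounds, 48 h at 30 C; growth read as absorbance at 600 nm. Normalized to FeCl3/clioquinol equimolar mix (positive) and DMSO (negative).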
# * marks the source's active call; other numbers are inactive results; i = inactive; ? = inconclusive; . = no result given; ! = not confirmed by another sample; [ ] = remark or other dose. Unless noted, calls follow the shape of the dose curve; as a rule, active = well fitted curve in the direction sought with a large enough effect; inconclusive = small, poorly fitted or top-dose-only effect, or another doubt; inactive = no such curve, though single readings can be large; an effect the other way counts as inactive or inconclusive.
SMILES,FUS suppressor,pAkt inh,TDP-43 yeast inh,aSyn rescue,Abeta rescue
COc1cccc(CNC(=O)CSc2c3c(nc4ccc(Cl)cc24)CCCC3)c1OC,i,.,?,.,i
COc1cc(OC)c(/C=C/c2cc3ccccc3c[n+]2C)c(OC)c1,.,.,.,-6.1%,.
CC(C)CCNC(=O)c1ccc(Cn2c(=O)c3cccn3c3cccnc32)cc1,i,.,0.0%,.,i
CNC(=O)COC(=O)/C=C/c1ccco1,i,i,0.0%,-22.4%,i
CCOC(=O)N/C(N)=N/c1nc2ccccc2s1,i,.,11.2µM*,.,i
O=C(CSc1ccc(-c2ccc(F)cc2)nn1)N1CCCc2ccccc21,i,i,22.4µM*,4.4%,i
CC(=O)c1sc(N/N=C\c2cccc(Br)c2)nc1C,?,i,17.8µM*,-11.2%,i
COc1cccc(/C=C(\C#N)C(=O)Nc2ccc(NC(C)=O)cc2)c1OC,i,.,-16.4%,.,i
CC(C)CC1C(=O)N(Cc2cn(CCC3OCCO3)nn2)CCS(=O)(=O)N1Cc1ccc(-c2ccccc2)cc1 (configuration not stated),?,i,22.4µM*,0.0%,i
Cc1ccc(CNC(=O)c2c[nH]n3c(=O)c(Cc4ccc(Cl)cc4)c(C)nc23)cc1,i,.,-13.8%,.,i
Cc1ccccc1C(=O)c1c[nH]c(C(=O)N2CCN(c3ccccc3F)CC2)c1,i,i,25.1µM*,9.9%,i
Cc1ccc(Nc2nc(Cl)c(C=O)s2)cc1Cl,i,i,3.0%,-2.1%,i
Oc1ccc(NCc2ccc(OCc3ccccc3)cc2)cc1,?,i,15.8µM*,-25.9%,i
C/C(N)=C(/C#N)C(=O)CSc1nc2ccccc2c(=O)n1Cc1ccc(C)cc1,i,i,2.5%[9.22 µM],0.1%,i
CC(C)(C)OC(=O)NCCCC[C@H](NC(=O)c1nc[nH]c1C(=O)N[C@@H](CCCCNC(=O)OC(C)(C)C)C(=O)OC(C)(C)C)C(=O)OC(C)(C)C,?,i,20.3%,2.9%,i
CCOc1ccc(NC(=O)CSc2oc(-c3ccco3)nc2S(=O)(=O)c2ccc(Cl)cc2)cc1,i,.,-23.9%,.,i
COc1ccc(-c2oc3c(c2C#CC2(O)CCCCC2)C(OC(C)=O)CCC3)cc1 (configuration not stated),?,i,20µM*,20.3%,i
O=C(NCCOCCn1c(=O)oc2ccccc21)Nc1ccc(F)cc1F,i,.,19.7%,.,i
CCOc1ccccc1CNC(=O)CN1C(=O)CCc2cc(S(=O)(=O)N3CCCCC3)ccc21,?,.,-0.1%,.,i
Cc1cc(C)c2c(c1)/C(=C/C(=O)c1ccc(Br)s1)C(=O)N2,?,i,17.8µM*,-6.6%,i
CCNc1ccc(-c2nc(-c3ccccn3)no2)cc1[N+](=O)[O-],i,.,-20.8%,.,i
CSc1nc(S(=O)(=O)c2ccc(C)cc2)c(Cl)s1,i,i,12.6µM*,1.2%,i
O=C(CN1C(=O)COc2ccccc21)N1CCc2ccccc21,i,-107.4%*,20.8%,-6.1%,i
CC1Cc2cc(S(=O)(=O)N3CCCCC3)ccc2N1C(=O)C1CCC1 (configuration not stated),i,i,?,-1.0%,.
O=C(NC(=S)NCc1ccccc1Cl)c1cccs1,.,i,17.8µM*,-14.2%,i
SMILES,FUS suppressor,pAkt inh,TDP-43 yeast inh,aSyn rescue,Abeta rescue
O=c1c2cn[nH]c2nc(SCc2cccc(Br)c2)n1-c1ccc(Cl)cc1,35.5µM*,.,6.2%,.,i
CN(CC(=O)Nc1cccc(F)c1)C(=O)/C=C/c1cc(Br)ccc1OC(F)F,i,i,20µM*,3.6%,i
CC1CCN(S(=O)(=O)c2ccc3c(c2)CCC(=O)N3CC(=O)Nc2cccc(C#N)c2)CC1,i,.,17.1%,.,i
COc1ccc(CC(=O)NCCc2sc(-c3cccc(F)c3)nc2C)cc1,i,.,11.2µM*,.,i
CCCc1nc2ccc(NC(=O)c3ccco3)cc2c(=O)n1Cc1ccccc1Cl,i,i,11.0%,0.2%,i
CCc1cnc2c(c1SCC(=O)c1ccc(OC)cc1)c(=O)n(C)c(=O)n2C,i,.,-0.4%,.,i
COc1ccc(CNC(=O)c2ccc(Cn3c(=O)c4cccn4c4cccnc43)cc2)cc1OC,i,.,?,.,i
O=C1c2ccccc2NC(c2ccc(Cl)cc2Cl)N1Cc1ccccc1 (configuration not stated),i,i,13.4%,4.6%,i
C#CCn1c(S(=O)(=O)Cc2ccc(OC)cc2)nc(-c2ccccc2)c1-c1ccccc1,25.1µM*,i,-22.7%,-9.8%,i
Cc1cc(N2CCOCC2)n2ncc(-c3ccccc3Cl)c2n1,i,i,12.6µM*,11.3%,i
COc1ccc(C(=O)N2CC3(CC(c4cccc(NC(=O)COc5ccc(Cl)cc5)c4)=NO3)C[C@@H]2C(N)=O)cc1 (some centres not stated),35.5µM*,i,4.1%,1.7%,i
Cc1ccc(OCc2nc(-c3ccc(C(=O)NCc4ccc(OC(C)C)cc4)cc3)oc2C)cc1,i,.,17.2%,.,i
O=C(Nc1cccc(F)c1)c1ccc2c(c1)OCO2,i,i,-8.3%,-3.4%,i
COc1cc2[nH]c(C(=O)N3CCN(c4ccccc4F)CC3)cc2c(OC)c1OC,i,i,35.5µM*,13.2%,i
CC1Oc2ccccc2N(Cc2ccccc2Cl)C1=O (configuration not stated),i,.,19.3%,9.0%,i
COc1ccc(S(=O)(=O)Nc2cccc3cccnc23)c([N+](=O)[O-])c1,.,.,.,22.4µM*,.
CS(=O)(=O)CC[C@@H](C(=O)NCCc1ccccc1)N1Cc2ccccc2C1=O,i,.,9.1%,.,i
CC(C)c1ccc(NC(=O)C2CCN(C(=O)c3ccc(F)cc3)CC2)cc1,i,.,25.6%,.,?
CCOc1ccc(Cl)cc1-c1cc(C(=O)NCc2ccccc2OC)[nH]n1,?,i,17.8µM*,?,i
O=[N+]([O-])c1nn(-c2ccc(Cl)cc2)n(O)c1=NCc1ccncc1,i,i,11.2µM*,1.0%,i
COc1ccccc1CNc1ncnc2c1nnn2C,i,.,?,.,i
Cc1nc(C)c(-c2ccc(SCC(=O)Nc3ccc(Br)cc3)nn2)s1,i,.,?,.,i
COc1ccc(S(=O)(=O)N(C)Cc2cccs2)cc1Br,i,i,15.8µM*,12.5%,i
CCOc1ccc(-n2cc(-c3ccccc3)c3c(N4CCC(C)CC4)ncnc32)cc1,i,.,10.1%,.,i
CN(C(=O)c1cccc(Nc2ccc(-c3ccc4c(c3)OCCO4)nn2)c1)C1CCCCC1,25.1µM*,i,21.6%,16.0%,i
COc1ccc(N2CCN(C(=O)CSc3c4c(nc5ccc(Cl)cc35)CCCC4)CC2)cc1,?,.,31.6µM*,.,i
